# According to PubChem BioAssay:
# Values without a mark were called inactive. The rule behind the calls is not given here.
# Target: Pantothenate synthetase (Mycobacterium tuberculosis (strain ATCC 25618 / H37Rv)) (UniProt P9WIL5)
# Assay: Recombinant Mtb pantothenate synthetase (PanC) inhibitors, coupled enzyme, confirmatory (AID 375);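 note: 0% = full reaction with vehicle and 100% = no enzyme background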
# Conditions: coupled enzyme assay; at 10 µM, active compounds read high
# Sequence of Pantothenate synthetase (Mycobacterium tuberculosis (strain ATCC 25618 / H37Rv)) (P9WIL5 whole entry, looked up): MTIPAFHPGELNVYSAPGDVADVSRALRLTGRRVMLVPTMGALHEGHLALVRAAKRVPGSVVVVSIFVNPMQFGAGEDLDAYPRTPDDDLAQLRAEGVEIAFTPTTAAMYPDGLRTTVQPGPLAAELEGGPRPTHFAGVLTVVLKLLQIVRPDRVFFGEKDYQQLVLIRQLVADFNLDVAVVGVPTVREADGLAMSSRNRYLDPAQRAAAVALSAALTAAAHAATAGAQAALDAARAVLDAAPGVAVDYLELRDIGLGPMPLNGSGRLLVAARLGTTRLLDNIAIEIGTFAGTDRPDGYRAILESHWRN
row,SMILES,inhibition [%]
1,CN1CCN2c3ccccc3Cc3ccccc3C2C1 (stereo not given),0
2,Nc1ccc2[nH]ncc2c1,0
3,CCOC(=O)c1ccc2[nH]c3c(c2c1)CCCCC3=O,0
4,O=C(CCc1ccccc1)Nc1ccncc1,0
5,CCNCC(O)COCC(O)CNCC (stereo not given),0
6,Cc1cc(C)n(CC(=O)NC2CCCCC2)n1,0
7,O=C1CC(c2ccc(F)c(Br)c2)C2=C(CCCC2=O)N1 (stereo not given),5
8,COc1ccc(CCNC(=O)C2CCN(S(=O)(=O)c3cc(OC)ccc3OC)CC2)cc1,0
9,O=C(c1ccccc1)N1CCCCC(Sc2nnnn2-c2ccccc2)C1=O (stereo not given),0
10,Cc1ccccc1-c1nc2ccccc2c(=O)n1C1CCS(=O)(=O)C1 (stereo not given),0
11,O=C(CS(=O)(=O)c1cn(Cc2ccc(F)cc2)c2ccccc12)N1CCCCC1,0
12,COc1cccc2sc(NC(=O)c3ccc(S(=O)(=O)N4CCOCC4)cc3)nc12,1
13,CCN(CC)CC(C)CNC(=O)CC(C(=O)N1CCc2ccccc21)n1ccnc1 (stereo not given),2
14,COc1cccc(-c2nc3n(n2)C(c2cccs2)C(C(=O)Nc2cccnc2)=C(C)N3)c1 (stereo not given),0
15,CCC(C)NC(=O)C1(C)CCC(=O)N1CCc1ccc(OC)c(OC)c1 (stereo not given),0
16,Cc1ccc(C(=O)CCC2CCCC2=O)cc1 (stereo not given),0
17,CCn1cc(C2=NCC(C)O2)c2ccccc21 (stereo not given),2
18,COc1ccc(C2CC(c3ccc(Cl)cc3)Nc3nc(NC(=O)c4ccco4)nn32)cc1 (stereo not given),4
19,C(=N/n1c2ccccc2c2ccccc21)/c1ccco1,0
20,COc1ccc(-n2nnc3c(=O)n(C/C=C/c4ccccc4)cnc32)cc1,2

row,SMILES,inhibition [%]
1,CCCC(=O)Nc1ccc2oc(-c3cccnc3)nc2c1,0
2,CCC(Oc1ccc2ccccc2c1)C(=O)O (stereo not given),0
3,COc1ccccc1CN1C(=O)CCC1(C)C(=O)NC1CCCCCC1 (stereo not given),8
4,Cc1c(/C(O)=C2/C(=O)C(=O)N(CCN3CCOCC3)C2c2cccnc2)cnn1-c1ccccc1 (stereo not given),1
5,Cc1ccc(N(C(C)C(=O)Nc2ccc(S(=O)(=O)N3CCOCC3)cc2)S(C)(=O)=O)cc1 (stereo not given),0
6,CCSCCC(NC1=CC(=O)CC(C)(C)C1)C(=O)O (stereo not given),0
7,Cc1cccc(NCc2ccccc2O)c1,3
8,Cc1noc(C)c1CSc1ccccc1C(=O)N1CCN(c2ccccc2)CC1,0
9,CCCCN(Cc1cc2cc(OC)ccc2[nH]c1=O)C(=O)COc1ccccc1,2
10,CC(=O)OCC(=O)[C@@]1(O)CC[C@H]2[C@@H]3CCC4=CC(=O)CC[C@]4(C)[C@H]3[C@@H](O)C[C@@]21C,5
11,CC(C)CCSc1nc2c(c(=O)[nH]c(=O)n2C)n1CCCc1ccccc1,0
12,N#CCCn1cnc2ccccc21,0
13,Cc1cccc(NC(=O)c2cc(NC(=O)c3ccco3)ccc2Cl)n1,0
14,COc1ccccc1NC(=O)C(C)NS(=O)(=O)c1ccc(F)cc1 (stereo not given),0
15,COCCNC(=O)C1CCCN(c2ncccn2)C1 (stereo not given),0
16,CCOC(=O)c1ccc(NC(=O)COc2ccc(-n3cnnn3)cc2)cc1,0
17,C/C(=C\C(=O)O)CC(=O)O,0
18,O=C(c1ccco1)c1nnn(Cc2ccccc2)c1-c1ccccc1,1
19,COc1ccc(N2C(=O)C(Cl)=C(N3CCCC3)C2=O)cc1,0
20,c1cn(C23CC4CC(CC(C4)C2)C3)cn1,0
